These results are taken from ChEMBL document CHEMBL1961873, “Compounds: GSK PKIS; Assays: Nanosyn kinase panel” (2012).
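Further: reported percentages are mean inhibition values.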

This assay deals with CDK3/Cyclin E (Homo sapiens) (UniProt P24864+Q00526). To be noted: at 0.1 µM.
CDK3/Cyclin E (Homo sapiens), sequence (P24864 whole entry, looked up): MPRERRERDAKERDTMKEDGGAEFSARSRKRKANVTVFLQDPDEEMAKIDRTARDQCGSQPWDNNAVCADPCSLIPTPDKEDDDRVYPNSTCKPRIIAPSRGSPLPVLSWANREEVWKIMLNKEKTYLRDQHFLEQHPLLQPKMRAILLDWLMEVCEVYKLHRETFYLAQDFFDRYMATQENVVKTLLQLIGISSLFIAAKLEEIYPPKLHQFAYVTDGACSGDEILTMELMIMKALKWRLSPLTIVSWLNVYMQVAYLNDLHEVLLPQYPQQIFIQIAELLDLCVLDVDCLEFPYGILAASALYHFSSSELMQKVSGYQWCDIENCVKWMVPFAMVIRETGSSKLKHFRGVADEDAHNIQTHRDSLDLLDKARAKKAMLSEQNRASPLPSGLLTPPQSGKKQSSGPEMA
CDK3/Cyclin E (Homo sapiens), sequence (Q00526 whole entry, looked up): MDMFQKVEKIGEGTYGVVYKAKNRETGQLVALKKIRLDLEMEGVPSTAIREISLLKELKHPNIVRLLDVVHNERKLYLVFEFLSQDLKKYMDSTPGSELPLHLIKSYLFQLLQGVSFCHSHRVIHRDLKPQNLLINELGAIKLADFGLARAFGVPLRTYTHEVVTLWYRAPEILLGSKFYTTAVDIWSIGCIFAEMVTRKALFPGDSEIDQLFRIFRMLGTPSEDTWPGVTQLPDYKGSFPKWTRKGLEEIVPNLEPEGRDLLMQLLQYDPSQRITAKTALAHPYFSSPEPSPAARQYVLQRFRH
As to `CN(c1ccc(NC(=O)Nc2c(Cl)cccc2Cl)cc1)c1ccnc(Nc2cccc(CS(C)(=O)=O)c2)n1`, the inhibition was found to be 0.7%.
For `CCS(=O)(=O)c1ccc(OC)c(Nc2ncc(-c3cccc(-c4ccccc4F)c3)o2)c1`, the inhibition was 0.64%.
`CS(=O)(=O)CCNCc1ccc(-c2ccc3ncnc(Nc4ccc(OCc5ccccc5)c(Br)c4)c3c2)o1`: the inhibition is -2.03%.
For `N#Cc1ccc(Oc2nccc(-c3c(-c4ccc(F)cc4)ncn3C3CCNCC3)n2)cc1`, the inhibition was -1.88%.
Turning to `Fc1ccc(-c2ncn(C3CCNCC3)c2-c2ccnc(Oc3ccc4c(c3)OCO4)n2)cc1`, the inhibition was -0.22%.
The result for `COc1cc(N2CCN(C(C)C)CC2)ccc1Nc1nc(Nc2ccc(F)cc2C(=O)NC[C@@H](O)CO)c2cc[nH]c2n1` reads 3.35%; that for `O=C1NC(=O)C(c2cccc(Cl)c2)=C1Nc1ccc(Cl)c(C(=O)O)c1`, 3.54%; that for `NC(=O)c1cc(-c2ccncc2)cc(-c2ccccc2)c1N`, 4.6%.
As for `CS(=O)(=O)CCNCc1cc(-c2cc3c(Nc4ccc(OCc5cccc(F)c5)c(Cl)c4)ncnc3s2)cs1`, the inhibition was -3.37%.
Regarding `Cc1ccc(C(=O)NC2CCC2)cc1-c1ccc(C(=O)NCC2CC2)cc1`, the inhibition amounted to 2.79%.
Consider `NC(=O)c1cc(-c2ccc(F)cc2)cc(-c2ccncc2)c1N`, for which the inhibition stood at 4.68%.
The result for `O=C(Nc1n[nH]c2cc(-c3ccccc3)ccc12)C1CC1` reads 2.98%.
`O=C(Nc1n[nH]c2nc(-c3ccc(O)cc3)c(Br)cc12)C1CC1`: the inhibition came out at 27.5%.
As for `C/C(Nc1ccc(S(N)(=O)=O)cc1)=C1/C(=O)Nc2ccccc21`, the inhibition came out at 9.17%.
Regarding `O=C1Nc2ccccc2/C1=C/Nc1ccc(-n2cncn2)cc1`, the inhibition is 7.69%.
The result for `CCc1nccc2c1nc(-c1nonc1N)n2CC` reads 1.31%.

As usually defined, the inhibition is the relative decrease from the control value, in per cent.
